# Source: PubChem BioAssay AID651813 (National Center for Advancing Translational Sciences (NCATS), 2012)
# Screen size: about 2,100 compounds; about 1,100 (52%) were called active. Another 27% or so got no clear call; they are omitted. The call rests on the fitted dose curve; in most records, active means well fitted inhibition curve with a large enough effect; inconclusive means small, poorly fitted or top-dose-only effect; inactive means no such curve, though single readings can be large or run the other way. So high a share suggests a set chosen from earlier hits. The list shows a part of the results.
# Target: DNA dC->dU-editing enzyme APOBEC-3G (Homo sapiens) (UniProt Q9HC16)
# Sequence (Q9HC16 whole entry, looked up): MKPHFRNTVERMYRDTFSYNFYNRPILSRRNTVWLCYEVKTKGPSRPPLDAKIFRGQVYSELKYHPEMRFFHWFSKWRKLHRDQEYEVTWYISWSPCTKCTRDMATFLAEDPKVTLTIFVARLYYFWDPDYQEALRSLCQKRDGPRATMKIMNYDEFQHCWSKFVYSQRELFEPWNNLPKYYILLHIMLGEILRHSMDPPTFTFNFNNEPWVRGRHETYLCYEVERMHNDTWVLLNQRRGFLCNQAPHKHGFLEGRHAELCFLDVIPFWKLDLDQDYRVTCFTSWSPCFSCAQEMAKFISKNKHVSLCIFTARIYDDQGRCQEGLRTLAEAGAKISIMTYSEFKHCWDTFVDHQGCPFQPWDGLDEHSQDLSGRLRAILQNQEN
# Experiment: qHTS for inhibitors of Vif-A3G interactions: Cherry picks counterscreen;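 further: hits raise yellow fluorescence by blocking Vif-driven A3G-eYFP degradation; nearly all actives have a fitted effect of over 70% in size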;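 on max response: max response given as percent of control signal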
# Details: HeLa A3G-eYFP + Vif (tagged APOBEC3G with the HIV-1 protein that degrades it), eYFP fluorescence, 24 h
# How it was run: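 Readout is eYFP fluorescence (488 nm excitation, 500-530 nm emission) measured on Acumen Explorer after 24 h compound exposure, several concentrations, at 37 deg C. Cells: HeLa stably co-expressing Vif and C-terminally eYFP-tagged A3G; MG132 positive control.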
# Potency means the concentration at half of the fitted maximal effect.
SMILES,Potency,max response
C=CCOc1ccc2nc(NC(=O)OC)[nH]c2c1,2.23 µM (active),
COc1ccc(-c2ccnc(-c3ccc(O)cc3)n2)cc1,1.58 µM (active),
COc1ccccc1-c1cc(NC=O)c2ncc(-c3ccc(S(C)(=O)=O)cc3)n2c1,17.7 µM (active),
C=C(C(=O)c1ccccc1)C(C)C(=C)C(=O)c1ccccc1,8.86 µM (active),
COc1cc(OC)cc(C(=O)N2CC(=O)Nc3ccccc32)c1,3.53 µM (active),
CC(=O)Nc1ccc(-c2ccnc3c2CC(C)(C(=O)NCc2ccco2)O3)cc1 (stereo unspecified),7.04 µM (active),
O=C(NCc1ccco1)C1Cc2c(-c3cccc(F)c3)ccnc2O1 (stereo unspecified),5.59 µM (active),
Cc1cc(NC(=O)/C(C#N)=C/c2ccc(-c3ccc(SC(F)F)cc3)o2)n(-c2ccccc2)n1,4.61 µM (active),
CCS(=O)(=O)Nc1cccc(C2=NN(C(=O)c3ccco3)C(c3ccco3)C2)c1 (stereo unspecified),14 µM (active),
Cc1cc(C)cc(NC2=NC3(CCCCC3)N=C(N)N2)c1,19.8 µM (active),
CCOc1cc(S(=O)(=O)NCc2ccc(OC)cc2)c(OCC)cc1-n1cnnn1,8.86 µM (active),
CCOC(=O)c1cnc(-n2nc(C)cc2C)nc1NNc1nc(-c2ccccc2)cc(-c2ccccc2)n1,,18.7% (inactive)
Cc1cc(NC(=O)COC(=O)c2ccc(S(=O)(=O)N3CCCc4ccccc43)cc2)no1,4.44 µM (active),
O=C(N/N=C/C=C/c1ccco1)c1ccncc1,,0.191% (inactive)
CCOC(=O)c1cc2n(c1/N=C/N(C)C)-c1ccccc1C2=O,16.4 µM (active),
COc1cc(/C=C2\SC(=S)N(Nc3ncc(C(F)(F)F)cc3Cl)C2=O)ccc1O,20.6 µM (active),
COc1ccc(C(=O)Nc2sc3c(c2C#N)CCN(C(C)=O)C3)cc1,12.5 µM (active),
S=C(NN=Cc1ccccn1)Nc1ccccn1,,20.1% (inactive)
CN(C)CCCNc1cc(N2CCN(C3CCCCC3)CC2)c2noc3c2c1C(=O)c1ccccc1-3,1.84 µM (active),
FC(F)(F)c1ccccc1NC(=S)NN=C1CCCCCC1,,19.2% (inactive)
N#Cc1c(-c2ccc(F)cc2)c(-c2ccc(F)cc2)nn(CCO)c1=O,7.04 µM (active),
O=C(/C=C/c1ccc([N+](=O)[O-])o1)NNC(=O)c1ccc(F)cc1,7.9 µM (active),
CSc1nc(Sc2ccccc2Cl)c2ccccc2n1,,-6.36% (inactive)
COc1ccc(/C=N/NC(=O)c2cc3c(OC)ccc(OC)c3[nH]2)cc1O,4.44 µM (active),
